PLK1 PBD block: blocks phosphopeptide binding to human PLK1 polo-box domain | Plk1 PBD binding of FITC phosphopeptide, fluorescence polarization | P53350 | 360,000 compounds, 2.8% hits | Potency, µM, for the others: max response, negative = inhibition, actives largely listed as inhibitors; further: potency means the concentration at half of the fitted maximal effect; series mostly up to about 57 µM; nearly all actives have a fitted effect of over 65% in size
MmCpn inh: inhibitors of Methanococcus maripaludis chaperonin TRiC (MmCpn); purified Mm-Cpn ATPase, ADP Transcreener TR-FRET; Potency, µM (titrated, usually from 76.9 µM), inactives show at the highest dose activity, negative = inhibition, most hits filed as inhibitors; 330,000 compounds, 0.031% hits; AID 504842; further: potency means the concentration at half of the fitted maximal effect; nearly all actives have a fitted effect of over 80% in size
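25 nM Mm-CPN + cpd, 10 min 37°C; + 10 uM ATP, 30 min 37°C; buffer 30 mM Tris pH 7.4, 100 mM KCl, 5 mM MgCl2, 1 mM DTT; Transcreener ADP HTRF detection 30 min RT.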
CCT chaperon mod: cytosolic chaperonin activity modulation | purified chaperonin ATPase assay, HTRF ADP detection, 30 min | activity change, % (no concentration beside the values), hits read low | 360,000 compounds, 0.3% hits | AID 651819; in the data active means activity change below about -30%
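Nucleotide hydrolysis assay: TRiC at 20–40 nM final (set by batch activity) with 10 uM ATP, 30 min at 37 °C, in presence of 76 uM compound. Detection by competitive ADP HTRF, 30 min ambient.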
G9a block: blocks human histone lysine methyltransferase G9a; Q96KQ7; G9a H3K9 monomethylation, AlphaScreen, 2 h; Potency, µM (series often up to 102 µM), without a hit: at the top dose activity, negative = inhibition, most hits filed as inhibitors; 350,000 compounds, 8.8% hits; AID 504332; further: potency means the concentration at half of the fitted maximal effect; nearly all actives have a fitted effect of over 75% in size
Target sequence (Q96KQ7 913-1193 limits assumed): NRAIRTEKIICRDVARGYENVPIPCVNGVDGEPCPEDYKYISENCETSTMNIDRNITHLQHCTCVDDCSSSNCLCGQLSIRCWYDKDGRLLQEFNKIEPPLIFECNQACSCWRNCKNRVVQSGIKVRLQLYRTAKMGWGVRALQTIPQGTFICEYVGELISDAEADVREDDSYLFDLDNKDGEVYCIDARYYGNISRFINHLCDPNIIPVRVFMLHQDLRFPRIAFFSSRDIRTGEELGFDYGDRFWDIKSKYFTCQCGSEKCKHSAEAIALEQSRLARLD
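Compounds were preincubated with 20 nM G9a for 15 min, after which biotinylated H3K9 peptide (500 nM) and SAM (20 uM) started a 2 h room-temperature reaction. Monomethylated product was quantified by antibody-based AlphaScreen chemiluminescence.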
Sfp PPTase inh: inhibitors of Bacillus subtilis Sfp phosphopantetheinyl transferase | Q9F4F7 | Biochemical Sfp PPTase activity, qHTS | Potency, µM, without a hit: largest response in the series, negative = inhibition, usual class: inhibitors | 310,000 compounds, 3.5% hits;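 further: the enzyme is Sfp with the accession as filed and its product quenches rhodamine fluorescence; potency means the concentration at half of the fitted maximal effect; 0% = enzyme reaction without inhibitor and -100% = no enzyme wells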
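Sfp 15 nM + cpd, 15 min RT; start w/ rhodamine-CoA 5 uM, BHQ-2-YbbR 12.5 uM (final); 50 mM Hepes pH 7.6, 10 mM MgCl2, 0.01% NP-40, 0.01% BSA; read 525/598 nm at 0 and 30 min.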
VDR inh: inhibitors of human vitamin D receptor; P11473; VDR-SRC2-3 peptide fluorescence polarization, 2 h; Potency, µM, without a hit: max response, negative = inhibition, usual class: inhibitors; 400,000 compounds, 0.93% hits; AID 504847; further: potency means the concentration at half of the fitted maximal effect
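FP read-out; VDR + SRC2-3 coactivator peptide; 23 nl compound by pintool; 2 h RT incubation; reagents held at 4 deg C, protected from light.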
The depositor's hits bear a star; ? = inconclusive; . = no result given; [ ] = remark or other dose. Sampled rows, rich in hits. Any-hit rate of the full collection: about 10%. Unless noted, the call rests on the fitted dose curve; in most records, active means well fitted curve in the direction sought with a large enough effect; inconclusive means small, poorly fitted or top-dose-only effect, or another doubt; inactive means no such curve, though single readings can be large; an effect the other way counts as inactive or inconclusive. Unless noted, on the % scale 0 is the no-effect control and ±100 the full control effect.

SMILES	PLK1 PBD block	MmCpn inh	CCT chaperon mod	G9a block	Sfp PPTase inh	VDR inh
C(=N\N(c1ccccc1)c1ccccc1)/c1ccc(N2CCOCC2)s1	-5%	1%	0	13µM*	-20%	0%
CSCCOC(=O)C1=C(C)Nc2ccc(C)cc2S1	19µM*	-1%	-3	25µM*	50µM*	?
CCCNC(=O)C(Cc1ccccc1F)NC(=O)c1ccc(C#N)cc1 (stereo unspecified)	-7%	-1%	-1	-6%[0.501 µM]	.	10%
OC(COc1cccc2ccccc12)CN1CCOCC1 (stereo unspecified)	-10%	.	-1	.	.	-23%
CCOc1ccc(C(=O)Nc2ccc(-c3nc4cc(CC)ccc4o3)cc2)cc1	.	.	.	0%[59 µM]	.	-2%
O=c1oc2ccccc2cc1-c1nc(-c2cccs2)cs1	11µM*	-2%	-4	55%[12.7 µM]	14%	3%
COc1ccc([N+](=O)[O-])cc1NC(=O)CCCOc1ccccc1	-5%	-2%	0	10%[59 µM]	6%	-11%
O=C(Nc1ccccc1)C12CC1/C(=N\O)c1ccccc1O2 (stereo unspecified)	.	.	.	27%[59 µM]	2%	3%
CCCCNC(=O)N(C)c1nc2ccccc2s1	-23%	2%	-6	50µM*	-6%	-20%
NC(C(=O)O)C(CC(=O)O)c1ccc(Cl)cc1 (stereo unspecified)	.	.	.	26%[59 µM]	50µM*	2%
COc1ccc(CCNC(=O)c2cc(=O)[nH]c3ccc(S(=O)(=O)N4CCCCC4C)cc23)cc1OC (stereo unspecified)	.	.	.	2%[59 µM]	.	-10%
O=C(NCc1nc2ccccc2[nH]1)[C@H]1C[C@@H]1[C@H](NP(=O)(c1ccccc1)c1ccccc1)c1ccccc1	.	.	.	.	0%	.
CN1/C(=C\C=Nc2ccc3ccccc3c2)C(C)(C)c2ccccc21	.	1%	.	1.8µM*	-12%	.
CC1CN(c2ccc(Cl)cc2)c2nc3c(c(=O)n(CC(=O)O)c(=O)n3C)n2C1 (stereo unspecified)	.	.	.	3%[59 µM]	.	27%
Cc1ccc(NC(=S)NNC(=O)c2cccc([N+](=O)[O-])c2)cc1Cl	-28%	4%	1	13µM*	16%	-9%
CNC(=O)c1ccc2nc(Cc3ccccc3)oc2c1	.	.	.	7%[59 µM]	.	9%
CCOC(=O)c1c(/N=C/c2cccc([N+](=O)[O-])c2O)sc(C)c1C	?	0%	-1	7.1µM*	40µM*	?
O=C1N=c2ccc(Br)cc2=C1c1sc(=O)[nH]c1O	.	-1%	.	45µM*	-29%	.
CCN1CCN(C(=O)CS(=O)Cc2nc(-c3cccc(C)c3)oc2C)CC1 (stereo unspecified)	-6%	-9%	0	-3%	-4%	3%
O=C1CC(c2ccc(Cl)cc2)CC(=O)C1CS(=O)(=O)c1ccccc1 (stereo unspecified)	27µM*	-3%	-3	4µM*	-94%	?
CC(=O)c1cccc(NC(=S)NNC(=O)c2ccc(C)c([N+](=O)[O-])c2)c1	-22%	1%	-1	20µM*	19%	-6%
CN1CCN(/N=C/c2ccc(-c3ccc([N+](=O)[O-])cc3Cl)o2)CC1	-1%	1%	-1	25µM*	-5%	-8%
O=S(=O)(/N=C(/Nc1ccccc1F)c1ccccc1)c1ccccc1	1%	1%	0	2%	13%	6%
CCN(CC)CCCNCC(=O)Nc1cc(C)on1	1%	-5%	1	2.5µM*	?	-1%
COc1ccccc1NC(=O)Cn1c(=O)n(Cc2cccs2)c(=O)c2cccnc21	.	.	.	15%[59 µM]	.	3%
O=C(NCC(c1ccc2c(c1)OCO2)N1CCOCC1)c1ccc(F)cc1 (stereo unspecified)	.	.	.	19%[59 µM]	.	-16%
COc1ccc(N2CCN(c3ncnc4sc(C(=O)NCC5CCCO5)c(C)c34)CC2)cc1 (stereo unspecified)	-4%	-2%	0	40µM*	10%	-8%

Compound activity from PubChem.
